This excerpt belongs to a sample that is enriched for hits.
CHX counter: Cycloheximide Counterscreen for Small Molecule Inhibitors of Shiga Toxin | max response, % | cell reporter, cycloheximide protein synthesis inhibition counterscreen | actives 12% (n = 300,000) | AID 2314, 2010; in the data active means max response mostly above about 13%, no sharp cut-off; inactive means mostly below about 14%; further: read at 38.3 µM for the half of the compounds with a filed dose; 0% is about no effect
AmpC inh detg: qHTS Inhibitors of AmpC Beta-Lactamase (assay with detergent) | P00811 | AmpC hydrolysis of nitrocefin, absorbance 480 nm, 0.01% Triton | Potency, µM (titrated, usually from 114 µM), inactives show top-dose activity change, negative = inhibition, hits mostly inhibitors | actives 0.041% (n = 370,000);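 further: potency means the concentration at half of the fitted maximal effect; 0% = no-compound wells and -100% = no-enzyme wells; nearly all actives have a fitted effect of over 25% in size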
Target sequence (P00811 whole entry, looked up): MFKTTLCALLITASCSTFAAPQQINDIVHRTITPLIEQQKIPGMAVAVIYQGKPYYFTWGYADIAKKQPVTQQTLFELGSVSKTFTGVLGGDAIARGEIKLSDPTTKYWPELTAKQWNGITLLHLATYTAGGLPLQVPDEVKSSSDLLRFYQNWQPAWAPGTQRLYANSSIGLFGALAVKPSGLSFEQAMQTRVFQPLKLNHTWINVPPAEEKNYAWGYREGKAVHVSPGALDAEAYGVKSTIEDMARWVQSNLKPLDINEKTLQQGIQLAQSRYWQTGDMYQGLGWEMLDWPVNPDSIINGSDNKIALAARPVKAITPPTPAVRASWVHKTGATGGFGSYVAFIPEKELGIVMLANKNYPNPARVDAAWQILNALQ
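20 mM phosphate pH 7.0 + 0.01% (detergent screen) or 0.0001% Triton X-100; 5.3 nM AmpC reagent; cpd preinc 15 min RT; nitrocefin (800 uM stock) to start; A480 q20 s × 4 min; Activity was normalised to no-enzyme and no-compound control wells.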
Shiga inhibitor: A qHTS for Small Molecule Inhibitors of Shiga Toxin. Vero cells, Shiga toxin protein synthesis inhibition reporter. inhibition, % at 38.7 µM. actives 9.2% (n = 290,000). AID 2315, 2010; in the data active means inhibition mostly above about 28%, no sharp cut-off; inactive means mostly below about 43%; further: 0% is about no effect
AmpC inh no detg: qHTS Inhibitors of AmpC Beta-Lactamase (assay without detergent). P00811. AmpC nitrocefin hydrolysis, absorbance 480 nm, 0.0001% Triton. Potency, µM (highest dose often 57.1 µM), for the others: top-dose activity change, negative = inhibition, most hits filed as inhibitors. actives 0.52% (n = 330,000);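 further: potency means the concentration at half of the fitted maximal effect; plate controls were no compound for no effect and no enzyme for full effect; nearly all actives have a fitted effect of over 20% in size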
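AmpC (5.3 nM in the dispensed reagent) in 20 mM phosphate pH 7.0 with 0.01% (detergent screen) or 0.0001% Triton X-100 was preincubated with compounds for 15 min at room temperature. Nitrocefin was then added from an 800 uM solution, and hydrolysis was followed at 480 nm.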
NS1 function inh: qHTS Assay for Inhibitors of Influenza NS1 Protein Function; Potency, µM (series often up to 46.1 µM), for inactives: at the top dose activity, positive = more growth; actives 0.4% (n = 270,000); AID 2326, 2010; calls by dose curve; further: potency means the concentration at half of the fitted maximal effect; actives are rising curves; nearly all actives have a fitted effect of over 50% in size
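Read-out: OD600 growth recovery of NS1-expressing budding yeast. Cells grown overnight at 30C in -URA glucose medium, washed, resuspended and diluted 1:100 in 2% galactose assay medium, pH 6.0. Same strain lacking NS1 served as positive control.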
Active calls of the source: *; u = inconclusive; x = no result shown; + = active, no number. Unless noted, the call rests on the fitted dose curve; in most records, active means well fitted curve in the direction sought with a large enough effect; inconclusive means small, poorly fitted or top-dose-only effect, or another doubt; inactive means no such curve, though single readings can be large; an effect the other way counts as inactive or inconclusive.

SMILES	CHX counter	AmpC inh detg	Shiga inhibitor	AmpC inh no detg	NS1 function inh
CS(=O)(=O)c1ccc2nc(NC(=O)c3ccc(Cl)cc3)sc2c1	15.6*	-12.4%	16.7	-19.1%	-16.1%
COc1cc2c(-c3cccc(Cl)c3)nc3c(c(C)nn3-c3ccccc3)c2cc1OC	x	9.1%	x	x	x
Cc1cc(C)cc(C(=O)Nc2nnc(SCC(=O)N3CCCc4ccccc43)s2)c1	1.9	-3.2%	-4.0	-12.0%	4.2%
Cc1cc(-c2ccccc2)nc(N/N=C/c2cccnc2)n1	2.3	-2.7%	21.9	-39.1%	4.7%
COc1ccc(NS(=O)(=O)c2ccc3c(c2)CCN3C(=O)CCC(=O)O)cc1OC	32.9*	-3.9%	64.4*	-9.7%	1.4%
COc1ccc2oc(=O)c(C(=O)NC3CCCCCC3)cc2c1	22.8*	-3.1%	x	-6.2%	9.9%
Cc1cccc(-c2cc3nc4c(c(N5CCC6(CC5)OCCO6)n3n2)CCCC4)c1	x	x	x	x	-57.0%
CC1(C)SC(=S)N(/N=C/c2cccnc2)C1N(O)C(=O)Nc1ccccc1 (stereo not drawn)	-3.0	-2.9%	22.9	-14.6%	-2.1%
CCCCn1c(N)c(N(CC)C(=O)c2cnc(C)cn2)c(=O)[nH]c1=O	x	-1.6%	x	-19.5%	x
CNC(=O)c1c(NC(=O)c2ccco2)sc2c1CCCC2	28.7*	0.3%	31.9	43.0%	-55.2%
CCOC(=O)C(CCC(C)=O)C(=O)c1ccccc1 (stereo not drawn)	-0.6	-18.5%	-4.6	-4.8%	13.1%
CCOc1ccc(N(CC)S(=O)(=O)c2cc(Br)cc3c2N(C(C)=O)C(C)C3)cc1 (stereo not drawn)	x	4.3%	x	x	x
O=C(CCc1ccccc1)Nc1cccc(NC(=O)CCc2ccccc2)c1	-1.8	-8.2%	-11.6	-58.7%	3.2%
CCOc1ccc(CCNC(=O)NCc2noc3ccc(C)cc23)cc1	x	3.2%	x	x	x
CCOC(=O)CN(C(=O)CSc1nnc(-c2cccc(OC)c2)o1)c1ccc(F)cc1	14.7*	5.2%	31.7	79.5%	-88.1%
Cc1cc(C)c(C(=O)N2CCCC(N3CCN(c4ccc(F)cc4)CC3)C2)o1 (stereo not drawn)	6.8	-2.5%	-1.4	-4.3%	-22.3%
COc1cccc(NC(=O)C(=O)NCCc2ccc(F)cc2)c1	40.9*	1.4%	90.7*	-21.6%	-3.6%
Oc1ccc2ccccc2c1CNc1ccc(Br)cn1	46.3*	-6.2%	65.6*	-46.5%	-32.9%
CCOc1cc(N2CCOCC2)c(OCC)cc1NC(=O)c1ccc2ccccc2n1	27.8*	3.7%	52.5*	-32.7%	17.0%
Cc1ccc2nc(-c3ccc(NS(=O)(=O)c4ccc(F)c(F)c4)cc3)sc2c1	63.7*	9.0%	95.8*	-21.3%	-61.3%
COc1ccc(NC(=O)C2C3CCC(O3)C2C(=O)O)c(C)c1 (stereo not drawn)	0.5	u	2.2	-26.1%	6.8%
CC(NC(=O)c1ccco1)C(=O)Nc1nccs1 (stereo not drawn)	x	x	x	-17.1%	x
O=C(CSc1nnc(-c2ccc(O)cc2)o1)Nc1cccc(O)c1	24.0*	-4.9%	63.9	-24.3%	6.7%
COc1ccc2c(CC(=O)OCC(=O)Nc3ccc(S(N)(=O)=O)cc3)coc2c1	-4.6	-7.8%	-13.3	10µM*	-2.6%
COc1ccc(OC)c(-c2cc(C(=O)N3CCOCC3)no2)c1	13.6*	-4.1%	17.2	17.3%	-10.8%
SMILES	CHX counter	AmpC inh detg	Shiga inhibitor	AmpC inh no detg	NS1 function inh
Cc1ccc(OCC(=O)O/N=C(\N)c2ccncc2)cc1C	28.9*	0.8%	53.9*	10.1%	-22.1%
COc1cccc(NC(=O)CSc2nc(C)cs2)c1	14.3	1.9%	20.8	-14.3%	-3.8%
Oc1ccc(Br)cc1CNc1ccccn1	13.5*	9.5%	38.2	-27.9%	-5.3%
CC(C)Cc1cc(C(=O)Nc2cccc(O)c2)no1	9.8	3.0%	13.2	-19.5%	-40.5%
Cc1nn(C(=O)c2cccs2)c(N)c1-c1ccccc1	34.7*	-8.9%	67.8*	-20.1%	-51.9%
CC1(Cn2ccnn2)[C@H](C(=O)O)N2C(=O)C[C@H]2S1(=O)=O (stereo partly drawn)	-2.1	x	-3.1	x	x
O=C(NCc1cccc(F)c1)C1CCC(=O)N(CCc2cccc(F)c2)C1 (stereo not drawn)	19.9*	-0.4%	12.6	29.8%	-7.6%
Cc1cc(C(=O)NC2CCCc3c2cnn3-c2ccc(C)c(C)c2)n(C)n1 (stereo not drawn)	-1.1	5.0%	-1.9	133.4%	-21.1%
O=C(Cc1ccccc1)NCC1CCCO1 (stereo not drawn)	-1.6	u	-11.9	-17.9%	6.8%
CCN(Cc1nc2cc(Cl)ccc2c(=O)[nH]1)C(=O)c1cccc(OCc2c(C)noc2C)c1	x	-4.8%	x	22.0%	x
O=C(Nc1ccc(Nc2ccccc2)cc1)c1ccco1	49.1*	-4.5%	139.0*	-53.6%	-23.7%
Cc1nn(-c2ccccc2)c(C)c1[N+](=O)[O-]	-0.4	5.7%	-12.5	-13.9%	x
Cc1ccc(NC(=O)CNC(=O)c2ccco2)cc1	33.4*	-3.4%	47.9*	-27.0%	2.6%
C/C(=N\Nc1ccc(Cl)c(Cl)c1)c1ccc(-n2ccnc2)cc1	10.4	-0.4%	20.8	14.1µM*	-40.0%
COC(=O)COc1cccc(NC(=O)c2ccccc2)c1	1.2	-13.9%	-5.7	-11.9%	-30.2%
O=C(Nc1nnc(SCC(=O)N2CCCc3ccccc32)s1)c1ccccc1	34.1*	-10.0%	40.6*	-22.4%	3.2%
Cc1ccc(-c2nnc(N(C)C(=O)c3ccccn3)s2)cn1	12.6*	2.3%	12.2	-12.1%	-8.6%
CC(=O)Nc1ccc(NC(=O)C(C)Sc2nnc(-c3ccc4c(c3)OCO4)o2)cc1 (stereo not drawn)	x	x	x	-11.0%	x
C/C(=N\NC(=O)C1CCCN(S(=O)(=O)c2ccccc2)C1)c1ccncc1 (stereo not drawn)	-1.3	4.4%	-4.9	-17.7%	3.3%
CC(=O)O[C@@H]1[C@H]2[C@@H](C[C@@H](C)[C@@H]3CCC(=O)[C@@]13C)OC(=O)[C@@H]2C	17.9*	0.7%	-11.3	74.4%	6.0%
Cn1c(SCc2ccc(F)cc2)nnc1-c1cccs1	46.3*	-11.7%	62.3	-17.9%	-47.1%
Cc1cc(-n2c(C)cc(C(=O)CN3C(=O)NC4(CCCCC4)C3=O)c2C)no1	9.7*	1.3%	10.6	14.8%	-16.6%
CN(C)S(=O)(=O)c1cccc(NC(=O)c2cc(=O)[nH]c3ccccc23)c1	2.8	u	-10.5	-29.5%	5.1%
O=C(NCc1ccc(F)cc1)c1cccc(N2CCCS2(=O)=O)c1	x	0.4%	x	x	x
CC(=O)Nc1cccc(C(=O)OCCCOc2ccc(F)cc2)c1	32.1*	1.9%	57.8*	13.3%	-82.8%
O=C(Oc1cncc(Cl)c1)c1ccco1	-3.5	-9.0%	12.7	-13.7%	-4.5%
CCOC(=O)CSc1nc2cc3c(cc2cc1C#N)OCCO3	32.8*	-3.7%	90.5*	-31.2%	0.3%
Cc1ccc(C)c(SCC(=O)c2ccc[nH]2)c1	41.9*	-1.6%	56.5*	-20.8%	-3.3%

Source: PubChem BioAssay
